Among the data in PubChem BioAssay AID1377 (University of Pittsburgh Molecular Library Screening Center, 2008) are viability rescue values, retold here.

About 830 (0.38%) of roughly 220,000 compounds were called active.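 How the source made its calls: active means activation, scaled between plate controls, above about 75% (limit read from the data); inactive means activation under that limit.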 What follows is part of a selection rich in actives, with near analogues and random picks from the rest.

This assay is described as follows: inhibitors of zVAD-triggered necroptosis, primary screen, L929 cells (AID 1377).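 Further: 0% = zVAD with DMSO and 100% = DMSO alone without zVAD.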 Particulars: ATP luminescence, 24 h, at 10 µM, active compounds read high; with zVAD 60 µM unless noted.
As for `O=C(c1ccco1)N1CCN(C(=O)c2ccc(COc3ccc(F)cc3)o2)CC1`, the viability rescue was 77.8% [with zVAD 20 µM] (active).

With `Cc1oc(C(N)=O)cc1COc1ccc(C(N)=O)cc1`, the viability rescue was 1.12% (inactive).

`O=C(Nc1cccc2c1N(C(=O)c1ccco1)CCC2)c1ccco1`: the viability rescue is -0.96% (inactive).

For `COc1cc(/C=N\Nc2nc(-c3cccs3)c(NC(C)=O)s2)ccc1O`, the viability rescue is 2.98% (inactive).

For the compound `CC(=O)Oc1ccc(C(=O)Nc2nccs2)cc1`, the viability rescue is 101% [with zVAD 20 µM] (active).

In the case of `Cc1ccc(NC(=O)C/C(N)=N/O)cc1Cl`, the viability rescue is 1.11% (inactive).

Take `Cc1cccc(-n2nc3c(c2NC(=O)c2ccc(Br)o2)CSC3)c1C`: the viability rescue is 0.18% [with zVAD 20 µM] (inactive).

Take `Cc1ccc(N2C(=O)C(CC(=O)Nc3cccc(F)c3)N(CCc3ccncc3)C2=O)cc1` (configuration not stated): the viability rescue was 6.31% (inactive).

With `CN1CCN(C2=NCCO2)CC1`, the viability rescue is 1% (inactive).

Consider `Cc1ccc(C(=O)Cn2cccn2)cc1`, for which the viability rescue is 1.57% (inactive).

For `COc1ccc(Nc2ncc(F)c(N3CCOCC3)n2)cc1`, the viability rescue is 75.1% (active).

With `Cc1ccc(S(=O)(=O)N(C)CC(=O)OCC(=O)Nc2ccccc2)cc1`, the viability rescue is 0.76% (inactive).

As for `O=C(CCN1CCN(c2ccccc2)CC1)NNC(=S)Nc1ccccc1`, the viability rescue is 1.61% (inactive).

For `Cc1ccc(NC(=O)Cn2cccc2C2=NC(c3ccccc3)CO2)c(C)c1` (configuration not stated), the viability rescue was -0.00089% (inactive).

Turning to `Cc1ccc(Nc2nnc(SCc3ccccc3)s2)cc1`, the viability rescue is 1.32% [with zVAD 20 µM] (inactive).

For `NC(=O)COC(=O)/C=C/c1ccc2ccccc2n1`, the viability rescue was 10.8% (inactive).

For `Cc1ccc2cc(/C=N/Nc3ccc(C(=O)O)cc3)c(Cl)nc2c1`, the viability rescue is 1.59% (inactive).

Regarding `Cc1cc(C)nc(-n2nc(C)cc2NC(=O)c2ccc(Br)o2)n1`, the viability rescue was 82.2% [with zVAD 20 µM] (active).

In the case of `O=C(Nc1cccc(-c2nc3ccccc3[nH]2)c1)c1ccc(C(=O)Nc2cccc(-c3nc4ccccc4[nH]3)c2)cc1`, the viability rescue is 0.11% (inactive).

Take `COc1ccccc1OCc1ccc(C(=O)N2CCN(C)CC2)o1`: the viability rescue is 0.99% (inactive).

In the case of `CCn1c(SCCC(C)C)nnc1-c1c[nH]c2ccccc12`, the viability rescue is 81.2% [with zVAD 20 µM] (active).

For the compound `Cc1ccc(NC(=S)NC(=O)/C=C/c2ccc(Cl)cc2)cc1`, the viability rescue was 0.00667% (inactive).

Regarding `Brc1cc(/C=N/n2cnnc2)oc1Br`, the viability rescue is 0.56% (inactive).

For `CCN(CC)CCNS(=O)(=O)c1ccc(/C=C/C(=O)O)cc1`, the viability rescue is 1.05% (inactive).

For `COc1ccc(-c2csc(Nc3ccccn3)n2)cc1`, the viability rescue is 1.69% (inactive).

Take `Cc1cccc(C(=O)N2CCC(c3nc4ccccc4s3)CC2)c1`: the viability rescue is 12.5% (inactive).

On to `CCOc1ccc(C(=O)Nc2nccs2)cc1[N+](=O)[O-]`, for which the viability rescue was 80.9% (active).

With `Cc1nn(C)c(Oc2ccccc2)c1CCNS(=O)(=O)c1ccc(F)cc1`, the viability rescue was 0.02% [with zVAD 20 µM] (inactive).

As for `COC(=O)Cn1cc(/C=C/[N+](=O)[O-])c2ccccc21`, the viability rescue was -0.01% (inactive).

Regarding `Clc1ccc2nc(-c3ccccc3)nc(C(Cl)Cl)c2c1`, the viability rescue is 37.5% (inactive).

For the compound `COc1ccc(Nc2nc(-c3ccccc3)cs2)cc1`, the viability rescue was 0.79% (inactive).

In the case of `COc1ccc(C(CCN(Cc2ccc(OC)c(OC)c2)C(=O)CCl)c2ccccc2)cc1` (configuration not stated), the viability rescue is 36.4% [with zVAD 20 µM] (inactive).

Consider `CNC(=S)N/N=C/c1cn(Cc2ccc(C)cc2)c2ccccc12`, for which the viability rescue was 0.34% (inactive).

In the case of `O=C(Nc1cccc(F)c1)N1C2CCC1CC(O)(c1cccnc1)C2` (configuration not stated), the viability rescue is 0.67% (inactive).

For `COc1ccccc1N=Cc1c(O)c2ccccc2oc1=O`, the viability rescue is -0.1% (inactive).

Turning to `COc1ccc(N2C(=O)C3C(C2=O)C(C(=O)c2ccccc2)N2CCCC32)cc1` (configuration not stated), the viability rescue is -0.53% (inactive).

Take `Cc1cc(C(=O)NNS(=O)(=O)c2ccccc2C(F)(F)F)nn1C(C)(C)C`: the viability rescue is 0.49% (inactive).

With `COCCN(C(=O)c1ccccc1F)c1c(N)n(Cc2ccccc2)c(=O)[nH]c1=O`, the viability rescue was 1.78% (inactive).

Consider `O=C(Cc1coc2ccc3ccccc3c12)NCc1cccs1`, for which the viability rescue was 0.48% (inactive).

`Cc1cc(NC(=O)c2cnn3cccnc23)n(-c2ccccc2)n1`: the viability rescue is 77.7% (active).

Consider `Cc1ccccc1NC(=O)CSC1=NCCN1`, for which the viability rescue is 101% [with zVAD 20 µM] (active).

For the compound `O=C(COC(=O)/C=C/c1nc2ccccc2s1)Nc1ccccc1Oc1ccccc1`, the viability rescue is 0.66% (inactive).

As to `CCCCC(CCC(=O)Nc1ccc(C(=O)OCC)cc1)C(=O)O` (configuration not stated), the viability rescue is 0.34% [with zVAD 20 µM] (inactive).

Consider `O=C(Nc1ccc(Cl)cn1)c1cnn2cccnc12`, for which the viability rescue is -0.65% (inactive).

Consider `NS(=O)(=O)c1cccnc1Nc1cccc(Cl)c1`, for which the viability rescue was -0.92% (inactive).

As for `CC(=O)Nc1cccc(-c2cnc3ccccc3n2)c1`, the viability rescue was 82.7% (active).

Regarding `CC(=O)c1ccc(S(=O)(=O)N2CCN(c3nc4c(C)c(C)ccc4cc3C#N)CC2)cc1`, the viability rescue was 1.16% (inactive).

Take `O=C(N/N=C/c1cccc([N+](=O)[O-])c1)c1ccncc1`: the viability rescue was -0.83% (inactive).

As to `Cc1ccccc1NC(=O)NC1(C(=O)N2CCCC2)CCCCC1`, the viability rescue was 4.41% (inactive).

`CC(=O)Nc1cccc(-c2csc(Nc3cccc(C)n3)n2)c1`: the viability rescue is 0.49% [with zVAD 20 µM] (inactive).

As to `Cc1cc(=O)oc2cc(OCC(=O)Nc3nnc(C4CC4)s3)ccc12`, the viability rescue was -0.67% (inactive).

For the compound `CC1CC(C)(C)n2c(O)c(N=NC(N)=S)c3cccc1c32` (configuration not stated), the viability rescue was -0.69% (inactive).

Turning to `Cc1ccc(CNC(=O)c2cccnc2Cl)cc1`, the viability rescue was 0.12% (inactive).

`CCc1ccc(C2C(C#N)=C(N)N(N3CCOCC3)C3=C2C(=O)CC(C)(C)C3)s1` (configuration not stated): the viability rescue is -0.95% (inactive).

In the case of `O=C(O)c1ccccc1-c1ccccc1C(=O)Nc1nccs1`, the viability rescue was 1.12% (inactive).

As for `CC1=NNC(=O)C1CC(=O)N/N=C/c1ccncc1` (configuration not stated), the viability rescue is -0.36% (inactive).

For `Cc1ccc(C)c(NC(=O)C2Cc3ccccc3CN2C(=O)OCc2ccccc2)c1` (configuration not stated), the viability rescue is 0.1% [with zVAD 20 µM] (inactive).

Take `Cc1ccc(NC(=O)c2ccc(Oc3ncccn3)cc2)cc1`: the viability rescue is 3.02% (inactive).

Regarding `COc1ccc(CNC(=O)CN2CCC(n3nnc4cc(F)ccc43)CC2)cc1`, the viability rescue was -0.59% (inactive).

With `CCCCn1c(=O)c(CCC(=O)OCC(=O)Nc2ccc(C)c(Cl)c2)nc2ccccc21`, the viability rescue is 0.2% [with zVAD 20 µM] (inactive).

Regarding `CC(=O)NC1C(Oc2ccc(C=O)cc2)OC(COC(C)=O)C(OC(C)=O)C1OC(C)=O` (configuration not stated), the viability rescue was 1.66% (inactive).

Regarding `C=CCNC(=O)CC12CC3CC(C1)CC(CC(=O)NCC=C)(C3)C2`, the viability rescue was 0.48% (inactive).

Consider `CCn1c(SCC(=O)Nc2nc3ccc(OC)cc3s2)nnc1-c1ccoc1C`, for which the viability rescue was 88.1% [with zVAD 20 µM] (active).

Regarding `O=C(Cn1cnc2ccccc2c1=O)Nc1cccc(S(=O)(=O)N2CCCCC2)c1`, the viability rescue is 2.04% (inactive).

Consider `CCOc1cccc2c1OC1(CCCCC1)N1N=C(c3cccnc3)CC21` (configuration not stated), for which the viability rescue was 1.15% (inactive).

In the case of `CC(C)n1cnc2c(Nc3cccc(Cl)c3)nc(N(CCO)CCCO)nc21`, the viability rescue was 20.9% (inactive).

As for `COc1ccc(Br)c2c1C(=O)CC2`, the viability rescue is 1.09% (inactive).

In the case of `CCOc1ccc(NC(=O)c2ccc(CSc3nnnn3C)cc2)cc1`, the viability rescue was 1.6% (inactive).

On to `CC(=O)c1cc(C#N)c(SCC(=O)C(C)(C)C)nc1C`, for which the viability rescue is 0.46% (inactive).

As to `COCCN1C2=C(COC(C)(C)C2)C(=S)NC1c1ccccc1` (configuration not stated), the viability rescue is 0.35% (inactive).

For `CCOC(=O)N1CCN(C(=O)COc2ccc(Cl)cc2C)CC1`, the viability rescue was 0.53% (inactive).

In the case of `CC[C@H]1CN2CCc3cc(OC)c(OC)cc3[C@@H]2C[C@@H]1C[C@H]1NCCc2cc(OC)c(OC)cc21`, the viability rescue is 79.5% (active).

As to `Oc1ccc(-c2onc3ccc(Cl)cc23)cc1`, the viability rescue was 82.9% (active).

Turning to `CC(=O)c1ccc(S(=O)(=O)N2CCN(C(=O)/C=C/c3ccc4ccccc4n3)CC2)cc1`, the viability rescue was 75.2% (active).

As to `CCN(c1ccccc1)S(=O)(=O)c1ccc(C(=O)Nc2nccs2)cc1`, the viability rescue is 0.94% (inactive).

Consider `Clc1cc(-c2ccc(/C=N/n3cnnc3)o2)ccc1Br`, for which the viability rescue is -0.31% (inactive).

Regarding `CCOc1cc2[nH]c(=O)n(Cc3ccc(C(=O)NCCCN4CCCC4=O)cc3)c(=O)c2cc1OCC`, the viability rescue is 0.03% (inactive).

On to `CSc1nc2c(c(=O)[nH]1)C(c1cccc(Cl)c1Cl)CC(=O)N2` (configuration not stated), for which the viability rescue is 0.3% (inactive).

Regarding `COc1ccccc1/C=C/CN1CCC(CO)(Cc2ccccc2)CC1`, the viability rescue is 0.85% (inactive).

Regarding `C[C@@H]1C[C@@H]2O[C@H]2/C=C\C=C\C(=O)Cc2c(Cl)c(O)cc(O)c2C(=O)O1`, the viability rescue is 83% (active).

`CC1CCCC(C)N1CCCNC(=O)c1cc2c(=O)n(C)c3ccccc3c2n1C` (configuration not stated): the viability rescue is 80.8% [with zVAD 20 µM] (active).

Consider `Cn1cccc1C(=O)Nc1nccs1`, for which the viability rescue was 66.4% [with zVAD 20 µM] (inactive).

With `COc1ccc(/C=N/NS(=O)(=O)c2ccc(NC(C)=O)cc2)cc1`, the viability rescue was 0.07% (inactive).

Consider `Cc1cc(NC(=O)Nc2ccccc2)n(-c2ccccc2)n1`, for which the viability rescue is 0.11% [with zVAD 20 µM] (inactive).

Consider `O=C(/C=C/c1ccccc1[N+](=O)[O-])OC1CCCCC1=O` (configuration not stated), for which the viability rescue is -0.52% (inactive).

Consider `O=C(CC1SCCNC1=O)Nc1ccc(Cl)cc1` (configuration not stated), for which the viability rescue is 2.38% (inactive).

Turning to `Cc1ccc(C(=O)Nc2ccccc2C(=O)NC2CCCCC2)cc1S(=O)(=O)N1CCOCC1`, the viability rescue is -0.61% (inactive).

As to `c1ccc(Nc2nc(N3CCOCC3)c3ccccc3n2)cc1`, the viability rescue is -0.17% (inactive).

Turning to `COc1ccc(C2CC(c3cccs3)Nc3nnnn32)cc1` (configuration not stated), the viability rescue was 2.51% (inactive).

On to `COc1ccccc1NC(=O)CSc1nnc(-c2ccoc2C)n1CCc1ccccc1`, for which the viability rescue was -0.28% [with zVAD 20 µM] (inactive).

As to `COc1ccc2nc(Nc3nc4ccc(NC(C)=O)cc4s3)sc2c1`, the viability rescue is 0.58% (inactive).

On to `CCOC(=O)C(=O)C1C(=O)Nc2ccccc21` (configuration not stated), for which the viability rescue is -0.07% (inactive).
